Data reported in the supplement of paper PMC12350171.
Counter-ions that a name gives are not always drawn.

Experiments:
Settings in all cases: 20 µM
[1] = test system: Salmonella enterica typhimurium; test: growth AUC normalised to DMSO control (fraction of control); higher = less growth inhibition, active = hit call of the paper
Summary of the method: (§1)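 For the AUC endpoint, growth curves were integrated by the trapezoidal rule up to the exponential-to-stationary transition and normalised to DMSO controls on the same plate. The curves came from OD578 readings taken hourly for 24 h, in three biological replicates. Pathogens had been passaged anaerobically twice and inoculated at an OD578 of 0.01 into pre-reduced mGAM plates carrying 20 μM compound and 1% DMSO, sealed with breathable membranes. Medium for Haemophilus parainfluenzae also contained hemin and NAD.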

[2] = test system: Shigella flexneri; test: as above
Summary of the method: as §1

[3] = test system: Vibrio cholerae; test: as above
Summary of the method: as §1

[4] = test system: Yersinia pseudotuberculosis; test: as above
Summary of the method: as §1

[5] = test system: P. vulgatus RND KO; test: growth AUC normalised to DMSO control (median) (fraction of control); higher = less growth inhibition, active = hit call of the paper
Summary of the method: (§2)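 Area under the growth curve, calculated by the trapezoidal rule up to entry into stationary phase, was normalised to vehicle wells on the same plate. Strains had been passaged twice overnight without oxygen and then grown in mGAM in 96-well plates from OD578 0.01, each with an approved-drug library compound at 20 μM in 1% DMSO. OD578 was read hourly over 24 h in an anaerobic incubator, and the median of three biological replicates is given.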

[6] = test system: P. vulgatus WT; test: as above
Summary of the method: as §2

[7] = test system: S. enterica typhimurium WT; test: as above
Summary of the method: as §2

[8] = test system: S. enterica typhimurium tolC KO; test: as above
Summary of the method: as §2

Measured: growth AUC normalised to DMSO control
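For growth AUC normalised to DMSO control (median) in this document: active when median AUC fell below 0.1.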

Cc1cc2c(cc1S(N)(=O)=O)S(=O)(=O)CCC2 [Meticrane]
inactive: [1] 1.01 | [2] 0.996 | [3] 1.01 | [4] 1.01 | [5] 1.03 | [6] 1.01 | [7] 1.02 | [8] 1.01

O=C(O)c1cn(-c2ccc(F)cc2)c2cc(N3CCNCC3)c(F)cc2c1=O [Sarafloxacin]
active: [1] 0.0114 | [2] 0.0236 | [3] 0.0367 | [4] 0.0409 | [5] 0.0128 | [6] 0.0174 | [7] 0.00503 | [8] 0.0079

COc1cc(C(=O)NS(=O)(=O)c2ccccc2C)ccc1Cc1cn(C)c2ccc(NC(=O)OC3CCCC3)cc12 [Zafirlukast]
inactive: [1] 0.961 | [2] 0.982 | [3] 0.966 | [4] 0.988 | [5] 0.84 | [6] 0.891 | [7] 1.01 | [8] 0.962

COc1ccccc1OCC(O)COC(N)=O (configuration not stated) [Methocarbamol]
inactive: [1] 0.986 | [2] 0.981 | [3] 0.94 | [4] 0.979 | [5] 0.993 | [6] 1.03 | [7] 1 | [8] 1

CC(=O)Oc1ccccc1C(=O)O [Acetylsalicylic acid]
inactive: [1] 1.04 | [2] 1.04 | [3] 1.09 | [4] 1.02 | [5] 1.01 | [6] 1.01 | [7] 1.01 | [8] 1.01

CCCCCCCCNC(C)C(O)c1ccc(SC(C)C)cc1 (configuration not stated) [Suloctidil]
inactive: [1] 1.02 | [2] 0.995 | [3] 1 | [4] 0.937 | [5] 0.992 | [6] 1.02 | [7] 1.02 | [8] 0.997

CC(=O)N(CC(O)CO)c1c(I)c(C(=O)NCC(O)CO)c(I)c(C(=O)NCC(O)CO)c1I (configuration not stated) [Iohexol]
inactive: [1] 0.997 | [2] 0.968 | [3] 0.995 | [4] 1 | [5] 1.01 | [6] 0.978 | [7] 0.999 | [8] 1.01

CCCCC(CC)CNC(=N)NC(=N)NCCCCCCNC(=N)NC(=N)NCC(CC)CCCC (configuration not stated) [Alexidine dihydrochloride]
inactive: [1] 0.981 | [3] 0.924 | [7] 0.977 | [8] 0.964
active: [2] 0.833 | [4] 0.731 | [5] 0.0131 | [6] 0.00943

Nc1ccc(O)c(C(=O)O)c1 [Mesalamine]
inactive: [1] 1.01 | [2] 1.02 | [3] 1.02 | [4] 1.03 | [5] 1 | [6] 1.03 | [7] 0.998 | [8] 1.01

C[C@]12CC[C@H]3[C@@H](CCC4=CC(=O)CC[C@@]43C)[C@@H]1CC[C@@H]2C(=O)CO [Deoxycorticosterone]
inactive: [1] 1 | [2] 1.03 | [3] 1.03 | [4] 1.03 | [5] 1.07 | [6] 1.07 | [7] 1 | [8] 0.933

CC(N/C(=N\C#N)Nc1ccncc1)C(C)(C)C (configuration not stated) [Pinacidil monohydrate]
inactive: [1] 0.991 | [2] 1 | [3] 0.998 | [4] 0.982 | [5] 1.07 | [6] 1.06 | [7] 1.01 | [8] 0.976

CC1(C)[C@@H](OC(=O)CCC(=O)O)CC[C@]2(C)[C@H]3C(=O)C=C4[C@@H]5C[C@@](C)(C(=O)O)CC[C@]5(C)CC[C@@]4(C)[C@]3(C)CC[C@@H]12 [Carbenoxolone disodium salt]
inactive: [1] 0.992 | [2] 0.939 | [3] 0.971 | [4] 0.978 | [5] 0.967 | [6] 0.976 | [7] 0.997 | [8] 0.987

Nc1ncnc2c1ncn2[C@@H]1O[C@H](CO)[C@@H](O)[C@@H]1O [Vidarabine]
inactive: [1] 0.988 | [2] 0.984 | [3] 0.975 | [4] 0.829 | [5] 0.971 | [6] 0.977 | [7] 0.99 | [8] 0.995

CC(CCc1ccc(O)cc1)NCCc1ccc(O)c(O)c1 (configuration not stated) [Dobutamine hydrochloride]
inactive: [1] 0.988 | [2] 0.976 | [3] 0.99 | [4] 1 | [5] 0.993 | [6] 0.999 | [7] 1.01 | [8] 0.998

COc1ccccc1O [Guaiacol]
inactive: [1] 0.991 | [2] 0.976 | [3] 0.992 | [4] 0.999 | [5] 0.99 | [6] 1 | [7] 0.997 | [8] 1

Cc1c(NC(C)C)c(=O)n(-c2ccccc2)n1C [Isopyrin hydrochloride]
inactive: [1] 1.02 | [2] 1.01 | [3] 1.02 | [4] 0.982 | [5] 1.02 | [6] 1.06 | [7] 1 | [8] 1.01

CN(Cc1ccc(C(C)(C)C)cc1)Cc1cccc2ccccc12 [Butenafine hydrochloride]
inactive: [1] 0.974 | [2] 0.968 | [3] 0.926 | [4] 0.99 | [5] 0.967 | [6] 0.96 | [7] 0.995 | [8] 0.957

O=C(OCC(O)CO)c1ccccc1Nc1ccnc2cc(Cl)ccc12 (configuration not stated) [Glafenine hydrochloride]
inactive: [1] 0.981 | [2] 0.938 | [3] 0.88 | [4] 0.941 | [5] 1.01 | [6] 0.995 | [7] 0.997 | [8] 0.935

CCN(CC)CCOCCOC(=O)C1(c2ccccc2)CCCC1 [Carbetapentane citrate]
inactive: [1] 0.995 | [2] 1 | [3] 1 | [4] 1 | [5] 1.01 | [6] 1.01 | [7] 0.995 | [8] 0.992

COCCOC(=O)C1=C(C)NC(C)=C(C(=O)OC(C)C)C1c1cccc([N+](=O)[O-])c1 (configuration not stated) [Nimodipine]
inactive: [1] 0.984 | [2] 0.939 | [3] 0.956 | [4] 0.957 | [5] 1.02 | [6] 1 | [7] 0.991 | [8] 0.967

CC(C)(CO)[C@@H](O)C(=O)NCCCO [(D)-Panthenol]
inactive: [1] 0.999 | [2] 1.02 | [3] 0.998 | [4] 0.99 | [5] 0.995 | [6] 0.979 | [7] 1 | [8] 1

CN(C)C(=O)C(CCN1CCC(O)(c2ccc(Cl)cc2)CC1)(c1ccccc1)c1ccccc1 [Loperamide hydrochloride]
inactive: [1] 0.997 | [2] 0.972 | [3] 0.981 | [4] 0.988 | [5] 1 | [6] 1.01 | [7] 1 | [8] 0.987

COc1ccc([C@@H]2CC(=O)c3c(O)cc(O[C@@H]4O[C@H](CO[C@@H]5O[C@@H](C)[C@H](O)[C@@H](O)[C@H]5O)[C@@H](O)[C@H](O)[C@H]4O)cc3O2)cc1O [Hesperidin]
inactive: [1] 1.03 | [2] 1.04 | [3] 1.07 | [4] 1.01 | [5] 1.03 | [6] 1 | [7] 1 | [8] 1.01

CN1CCC(=C2c3ccccc3C=Cc3ccccc32)CC1 [Cyproheptadine hydrochloride]
inactive: [1] 0.998 | [2] 1 | [3] 0.91 | [4] 1 | [5] 0.97 | [6] 0.976 | [7] 1.01 | [8] 0.969

CCN(CC)CC#CCOC(=O)C(O)(c1ccccc1)C1CCCCC1 (configuration not stated) [Oxybutynin chloride]
inactive: [1] 0.977 | [2] 0.944 | [3] 0.935 | [4] 0.981 | [5] 0.976 | [6] 0.986 | [7] 0.999 | [8] 0.946

Cc1ccc(-c2ncc(Cl)cc2-c2ccc(S(C)(=O)=O)cc2)cn1 [Etoricoxib]
inactive: [1] 1.01 | [2] 1.03 | [3] 1.03 | [4] 0.989 | [5] 1.01 | [6] 1.03 | [7] 0.972 | [8] 0.978

C[C@H](CCC(=O)O)[C@H]1CC[C@H]2[C@@H]3[C@H](O)C[C@@H]4C[C@H](O)CC[C@]4(C)[C@H]3CC[C@]12C [Chenodiol]
inactive: [1] 0.991 | [2] 0.96 | [3] 0.988 | [4] 1.01 | [5] 0.922 | [6] 0.94 | [7] 0.998 | [8] 1.01

O=C(N/N=C/c1ccc([N+](=O)[O-])o1)c1ccc(O)cc1 [Nifuroxazide]
active: [1] 0.866 | [2] 0.189 | [3] 0.623
inactive: [4] 0.96 | [5] 0.883 | [6] 0.861 | [7] 0.924 | [8] 0.862

OC(CCN1CCCCC1)(c1ccccc1)c1ccccc1 [Pridinol methanesulfonate salt]
inactive: [1] 0.993 | [2] 1.02 | [3] 1.07 | [4] 0.988 | [5] 0.963 | [6] 0.953 | [7] 0.991 | [8] 0.994
